AMA1 RON2 block = qHTS for Inhibitors of AMA1-RON; Towards Development of Antimalarial Drug Lead: Primary Screen. Plasmodium falciparum AMA1 (3D7) - RON2 peptide interaction. Potency, µM (doses to about 58.2 µM), without a hit: top-dose activity change, negative = inhibition, usual class: inhibitors. AlphaScreen AMA1-biotinylated RON2 peptide binding. hit rate 0.2% among 360,000;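 note: potency is the fitted concentration of half-maximal effect; 0% = vehicle wells and -100% = peptide control; nearly all actives have a fitted effect of over 45% in size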
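AMA1 (3D7) with his tag at 25 nM final met compounds first, then biotinylated RON2 peptide at 25 nM; detection used donor plus acceptor beads, 10 µg/mL apiece, read by AlphaScreen after 30 min at room temperature.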
Shiga inhibitor = A qHTS for Small Molecule Inhibitors of Shiga Toxin; hit rate 9.2% among 290,000; inhibition, % at 38.7 µM; Vero cells, Shiga toxin protein synthesis inhibition reporter; in the data active = inhibition mostly above about 28%, no sharp cut-off; inactive = mostly below about 43%; note: 0% is about no effect
Pf growth 48h = Primary qHTS for delayed death inhibitors of the malarial parasite plastid, 48 hour incubation; P. falciparum luciferase growth in erythrocytes, 48 h; Potency, µM (top dose mostly 28.7 µM), for inactives: at the highest dose activity change, negative = inhibition, actives largely listed as inhibitors; hit rate 5.9% among 310,000; note: potency is the fitted concentration of half-maximal effect; % is set by controls: 0 for no effect and ±100 for the full control effect
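Luminescence readout; reporter = integrated firefly luciferase in P. falciparum. RBC culture at 2% hematocrit, 0.1% parasitemia final, 37 C/5% CO2; decreased signal taken as growth inhibition.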
Cycloheximide cs = Cycloheximide Counterscreen for Small Molecule Inhibitors of Shiga Toxin; max response, %; AID 2314, 2010; cell reporter, cycloheximide protein synthesis inhibition counterscreen; hit rate 12% among 300,000; in the data active = max response mostly above about 13%, no sharp cut-off; inactive = mostly below about 14%; note: read at 38.3 µM for the half of the compounds with a filed dose; 0% is about no effect
SARS PLpro yeast = qHTS of Yeast-based Assay for SARS-CoV PLP | S. cerevisiae expressing SARS-CoV PLpro, growth rescue | Potency, µM (doses to about 32.9 µM), without a hit: at the highest dose activity, positive = growth rescue, actives largely listed as activators | hit rate 0.19% among 330,000 | AID 485353, 2010; calls by dose curve; note: potency is the fitted concentration of half-maximal effect; 0% is about no effect; nearly all actives have a fitted effect of over 55% in size
Pf growth 96h = Primary qHTS for delayed death inhibitors of the malarial parasite plastid, 96 hour incubation. P. falciparum luciferase reporter growth, 96 h. Potency, µM (top dose mostly 28.7 µM), for inactives: at the highest dose activity change, negative = inhibition, usual class: inhibitors. hit rate 6.9% among 320,000. AID 504834, 2011; note: potency is the fitted concentration of half-maximal effect; % is set by controls: 0 for no effect and ±100 for the full control effect
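Plates of compound plus infected erythrocytes (2% hematocrit, 0.05% parasitemia final) incubate 96 hours, 37 C, 5% CO2. Detection reagent added; reduced luminescence from the parasites' luciferase reporter flags inhibition.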
* marks the source's active call; other numbers are inactive results; u = inconclusive; x = not tested or not shown; [ ] = dose if it differs, or a comment. Rows were chosen to be rich in hits. Some 19% of all compounds tested hit in one or more screens of this group. Unless noted, calls come from the whole dose curve; as a rule, active = well fitted curve in the direction sought with a large enough effect; inconclusive = small, poorly fitted or top-dose-only effect, or another doubt; inactive = no such curve, though single readings can be large; an effect the other way counts as inactive or inconclusive.

SMILES	AMA1 RON2 block	Shiga inhibitor	Pf growth 48h	Cycloheximide cs	SARS PLpro yeast	Pf growth 96h
CC(=O)c1ccc(NC(=O)/C=C/c2ccc(C)cc2)cc1	-1%	48	-4%	7	-20%	31%
O=C(Nc1ccc(N2CCN(Cc3ccccc3)CC2)cc1)c1ccco1	-6%	65*	u	13*	u	10%
CCC(=O)c1c(OCc2ccccc2)ccc2c(C)cc(=O)oc12	x	-7	-10%	7	-6%	-24%
CCOc1ccccc1NC(=O)c1nnn(CC(=O)Nc2ccc3c(c2)OCO3)c1N	-5%	-2	29%	9	-2%	25%
Cc1ccc2c(c1C)NC(C)CC2C (stereo not drawn)	-7%	-4	13µM*	1	-1%	u
CCOc1ccc(S(=O)(=O)N2CCN(C(=O)CCOc3ccccc3C)CC2)cc1	3%	x	10µM*	x	3%	u
O=c1cc(-c2ccccc2)[nH]n1-c1ccc([N+](=O)[O-])cc1	-8%	71*	u	35*	-20%	u
Cc1ccc(C(=O)NCc2ccc3c(c2)CCO3)cc1C	-1%	57*	26%	22*	-1%	41%
OC(CNC1CCCC1)COc1ccc(-c2ccccc2)cc1 (stereo not drawn)	-15%	-5	u	-2	0%	5%
Cc1ccc(O)c(C(=O)/C=C/c2ccc3c(c2)OCCCO3)c1	u	155*	89%	81*	-29%	u
COc1ccc(/C(N)=C/C(=O)C(C)(C)C)cc1	-1%	60	76%	19*	-4%	65%
Cc1ccc2c(COC(=O)c3ccccc3OC(F)F)cc(=O)oc2c1	8%	47	4%	26*	0%	28%
O=C(CSc1nnc(-c2cccnc2)n1-c1ccc(SC(F)F)cc1)N1CCCc2ccccc21	0%	-7	u	-2	-2%	10µM*
CN(C)S(=O)(=O)c1cccc(COc2cccnc2[N+](=O)[O-])c1	6%	2	12%	-3	0%	29%
Cc1cc(NC(=O)CSc2nnc(C(F)(F)F)n2C)no1	1%[11.6 µM]	x	x	x	-8%	x
O=S1(=O)C[C@@H](N2CCCC2)[C@H](COCc2ccccc2)N1	-1%	x	x	x	x	x
COc1cc(C(=O)N/C(=C\c2cn(S(=O)(=O)N(C)C)c3ccccc23)C(=O)N2CCCC2)cc(OC)c1OC	12%	-10	u	-4	0%	38%
COC(=O)c1[nH]c2cccc(Cl)c2c1NC(=O)CN1CCCCC1C (stereo not drawn)	18%	-10	u	-2	1%	4.1µM*
COc1ccc([N+](=O)[O-])cc1N(CC(=O)NCCCOC(C)C)S(C)(=O)=O	-9%	-13	1%	-1	1%	u
COC(=O)c1ccc(Oc2nc3ccccc3n3c(C)nnc23)cc1	4%	x	x	x	x	x
Cc1nn(S(=O)(=O)c2ccc(F)cc2)c(C)c1S(=O)(=O)N1CCCCC1	-6%	-4	-2%	-2	-1%	-7%
COc1ccc2nc(NC(=O)CSc3nnnn3C)sc2c1	0%	46*	19%	28*	2%	-21%
C#CCNC(=O)C1=C[C@H](c2csc3ccccc23)C[C@H](OCc2ccc(CO)cc2)O1	0%	-3	u	1	-1%	u
Cc1ncc(CO)c(CO)c1O	-2%	x	2%	x	x	28%
CCC(=O)NNC(=O)CCC(=O)Nc1cccc(Cl)c1C	75%	-13	17%	-1	2%	-23%
SMILES	AMA1 RON2 block	Shiga inhibitor	Pf growth 48h	Cycloheximide cs	SARS PLpro yeast	Pf growth 96h
CCOc1cc(C2NC(=O)NC(C)=C2C(=O)OCc2ccccc2)ccc1O (stereo not drawn)	-1%	11	2.3µM*	-4	3%	-10%
COc1ccccc1NC(=O)CSc1nc(SC)ns1	5%	16	50%	7	-5%	6%
C=C1C(=O)O[C@H]2C[C@@H](C)[C@@H]3C=CC(=O)[C@@]3(C)C[C@H]12	8%	47*	5.2µM*	40*	-1%	8.3µM*
N#Cc1nnn(-c2ccc(Cl)cc2)c1N	-3%	-9	19%	-1	0%	5%
Cc1ccc(-c2noc(C3CCCN(C(=O)c4ccc(Cl)cc4)C3)n2)o1 (stereo not drawn)	-20%	37	-8%	36*	-5%	10%
COc1ccc(CCNC(=O)CSc2nnc(-c3ccc(F)cc3)c3ccccc23)cc1OC	-3%	-4	9.3µM*	-2	-4%	5.2µM*
OC(CNCc1cccc(Br)c1)c1ccccc1 (stereo not drawn)	-5%	-5	3.7µM*	2	1%	10µM*
COc1ccccc1C(C)NCC(=O)NC(=O)NCc1ccco1 (stereo not drawn)	46%	x	-16%	x	x	-10%
C=CCSc1ncc(C(=O)OCC)c(N)n1	-14%	51*	136%	41*	0%	57%
CN(C)S(=O)(=O)c1ccc(-c2csc(N/N=C/c3ccco3)n2)cc1	5%	29	u	19	-3%	-22%
CCc1ccc(C2=NN(CCC(=O)NC3CCCCCC3)C(=O)CC2)cc1	-3%	-6	u	-2	-1%	10µM*
COc1ccc(N=N/C(C(C)=O)=C(/C)O)cc1	-20%	35	50%	20	-1%	26%
Cc1ccc(C(=O)N/N=C\c2ccc([N+](=O)[O-])o2)cn1	9%	13	3.7µM*	5	-2%	1.9µM*
CCCN(CC1CCCO1)C(=O)c1cc(COc2ccc(F)cc2F)on1 (stereo not drawn)	1%	22	14%	8	-1%	12µM*
Cc1c(C(=O)Nc2ccccc2F)sc2ncn(CC(=O)N3CCOCC3)c(=O)c12	-2%	-8	12%	15	-15%	u
O=C(OCc1ccccc1)N1C[C@H](O)[C@H](O)C[C@@H]1c1c(Cl)cccc1Br	-2%	x	x	x	x	x
Cc1cccc(-c2c3c(=O)n(C)c(=O)n(C)c3cn2-c2ccccc2O)c1	-7%	11	1.9µM*	9	-15%	8.3µM*
O=S(=O)(c1cccc(C(F)(F)F)c1)N1CCC(c2cc(-c3cccc4ccccc34)n[nH]2)CC1	-10%	-3	u	-7	-3%	10µM*
C=CCOC(=O)C1=C(C)NC(C)=C(C(=O)OCC=C)C1c1ccc(O)cc1	1%	-7	u	0	10%	4%
COc1ccc(CCNC(=O)c2ccc(CSc3ccccc3)o2)cc1	5%	7	3%	9	-9%	-13%
COc1ccc(S(=O)(=O)N(CC(=O)N/N=C/c2cccs2)c2cc(C)cc(C)c2)cc1OC	-9%	25	u	0	5%	u
CCOC(=O)C1=CN(C)C=C(C(=O)OCC)C1c1ccsc1	5%	-6	u	17*	5%	6%
